Assay results: PubChem BioAssay AID1835 (Johns Hopkins Ion Channel Center, 2009)
The campaign covered roughly 2,400 compounds. About 750 (31%) were called active.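 The calls were made as follows: active = median signal gain over dofetilide-blocked control wells reaching their mean plus 3 SD, so readout 1 at least 0; inactive = the rest.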 The list shows a part of the results.

Molecular target: Voltage-gated inwardly rectifying potassium channel KCNH2 (Homo sapiens) (UniProt Q12809)
Test: hERG protection against dofetilide inhibition, confirmation, cell-based, thallium flux, duplicate retest, dofetilide IC70 (AID 1835)
Details: hERG cell line, FluxOR thallium flux, dofetilide-blocked; at 10 µM; stronger effect = higher value

Sequence of Voltage-gated inwardly rectifying potassium channel KCNH2 (Homo sapiens) (Q12809 whole entry, looked up): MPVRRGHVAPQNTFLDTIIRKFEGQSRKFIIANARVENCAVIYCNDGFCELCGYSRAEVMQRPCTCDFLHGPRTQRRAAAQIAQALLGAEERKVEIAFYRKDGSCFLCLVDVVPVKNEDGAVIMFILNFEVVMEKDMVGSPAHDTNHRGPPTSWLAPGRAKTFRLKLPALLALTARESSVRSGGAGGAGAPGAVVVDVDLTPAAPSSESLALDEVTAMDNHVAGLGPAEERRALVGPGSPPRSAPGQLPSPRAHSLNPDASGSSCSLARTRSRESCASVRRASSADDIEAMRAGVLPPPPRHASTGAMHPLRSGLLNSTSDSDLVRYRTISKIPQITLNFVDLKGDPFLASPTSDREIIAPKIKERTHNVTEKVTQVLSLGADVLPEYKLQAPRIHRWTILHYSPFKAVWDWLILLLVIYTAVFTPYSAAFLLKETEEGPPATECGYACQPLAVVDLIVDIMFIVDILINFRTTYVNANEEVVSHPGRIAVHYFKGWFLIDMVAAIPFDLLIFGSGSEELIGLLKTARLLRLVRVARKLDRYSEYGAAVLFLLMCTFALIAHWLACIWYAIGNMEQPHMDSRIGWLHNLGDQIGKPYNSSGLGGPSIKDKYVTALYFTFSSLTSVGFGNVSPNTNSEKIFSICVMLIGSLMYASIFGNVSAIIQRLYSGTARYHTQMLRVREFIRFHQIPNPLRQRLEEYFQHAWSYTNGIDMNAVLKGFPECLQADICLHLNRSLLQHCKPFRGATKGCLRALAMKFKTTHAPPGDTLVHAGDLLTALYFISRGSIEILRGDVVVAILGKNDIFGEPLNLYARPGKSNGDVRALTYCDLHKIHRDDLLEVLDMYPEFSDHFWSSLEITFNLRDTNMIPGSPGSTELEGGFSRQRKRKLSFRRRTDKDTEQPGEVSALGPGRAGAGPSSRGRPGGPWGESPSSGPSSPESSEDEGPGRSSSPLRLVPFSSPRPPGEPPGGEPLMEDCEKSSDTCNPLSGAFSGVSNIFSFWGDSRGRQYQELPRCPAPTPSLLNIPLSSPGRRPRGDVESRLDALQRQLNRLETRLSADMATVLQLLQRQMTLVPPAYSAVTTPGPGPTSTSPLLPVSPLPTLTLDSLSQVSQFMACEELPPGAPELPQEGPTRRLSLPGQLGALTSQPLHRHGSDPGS

Row | Compound | activity increase over dofetilide control, less the hit threshold
1 | COc1ccc(C(=O)NN/C(C)=C/C(=O)c2ccccc2)cc1 | -26% (inactive)
2 | Cc1nnc(NC(=O)CN2CCN(Cc3ccc(F)cc3Cl)CC2)s1 | -17% (inactive)
3 | COc1ccc(/C=C/c2cc(=O)c3cc(Cl)ccc3o2)cc1 | 56% (active)
4 | O=C(CSc1cccc[n+]1[O-])C12CC3CC(CC(C3)C1)C2 | -11% (inactive)
5 | O=C(CSCc1cnn(-c2ccccc2)c1-n1cccc1)NCc1cccnc1 | -22% (inactive)
6 | COCCNC(=O)C(c1ccncc1)N(C(=O)Cn1nnc2ccccc21)c1ccc(OC)cc1 (configuration not stated) | -9% (inactive)
7 | O=C(NC(=S)N1CCN(Cc2ccc3c(c2)OCO3)CC1)c1ccc(Cl)cc1 | 21% (active)
8 | CCOc1ccc(N=Nc2ccc(O)c3ncccc23)cc1 | 0% (inactive)
9 | COc1ccc2c(c1)O[C@@H](c1cccc(C(F)(F)F)c1)[C@H](OC(=O)NCCc1ccc(OC)c(OC)c1)C2=O | 3% (active)
10 | COc1cccc([C@@H]2Oc3ccc(OC)cc3C(=O)[C@H]2OC(=O)NCc2ccc3c(c2)OCO3)c1 | 5% (active)
11 | COc1ccc(C(CC(=O)N2CCOCC2)c2c(O)cc(OC)cc2OC)cc1 (configuration not stated) | -13% (inactive)
12 | COC(=O)Cn1c(=O)c(=O)n(CC(=O)OC)c2ccccc21 | -15% (inactive)
13 | CNC(=O)c1cc(C(=O)c2ccc(F)cc2C(F)(F)F)c[nH]1 | -7% (inactive)
14 | O=C(OCC(=O)N1CCOCC1)c1ccc(Cl)cc1[N+](=O)[O-] | -13% (inactive)
15 | Cc1c(Cl)cccc1NC(=S)N=Nc1c(O)n(CN2CCOCC2)c2ccccc12 | 18% (active)
16 | COc1ccc(NC(=O)C(=O)NNC(=O)COc2ccc(OC)cc2)cc1 | -12% (inactive)
17 | CC1(C)CC(NC(=O)c2ccc(Cl)cc2Cl)CC(C)(C)N1 | 2% (active)
18 | Cc1ccc(C)c(/C=C/C(=O)c2ccccc(=O)c2O)c1 | -3% (inactive)
19 | Clc1cccc(OCCCN2CCCC2)c1Cl | 2% (active)
20 | CC(C)NC(=S)N/N=C/c1ccc(C(C)(C)C)cc1 | -13% (inactive)
21 | Cc1ccc(S(=O)(=O)N2C(=O)/C(=C3\SC(=S)NC3=O)c3ccccc32)cc1 | -6% (inactive)
22 | CCn1c(SCC(=O)NC(=O)NCc2ccco2)nc2sc(C)c(C)c2c1=O | 18% (active)
23 | O=C(COc1ccc(Cl)cc1)N1CCN(Cc2ccc3c(c2)OCO3)CC1 | -17% (inactive)

Row | Compound | activity increase over dofetilide control, less the hit threshold
24 | C/C(=N\NC(=O)c1cc2ccccc2cc1O)c1ccccn1 | -10% (inactive)
25 | CC(C)=CC(=O)OCC(=O)Nc1ccc(SC(F)F)cc1 | -16% (inactive)
26 | O=C(Nc1ccccc1)O/N=C/c1ccncc1 | -7% (inactive)
27 | O=C(Nc1nnc(-c2ccc3c(c2)CCCC3)o1)C1COc2ccccc2O1 (configuration not stated) | -12% (inactive)
28 | CC1CCc2c(sc3[nH]c(=S)n(C)c(=O)c23)C1 (configuration not stated) | 82% (active)
29 | O=C(Cn1c(=O)c2cccn2c2ccccc21)NCCc1ccc(Cl)cc1 | -16% (inactive)
30 | CC(C)CSC1=NSC2=NC(=O)/C(=C\c3ccccc3)C(=N)N12 | 32% (active)
31 | O=c1c2cc(Cl)ccc2nc(-c2ccc(Cl)c(Cl)c2)n1O | 124% (active)
32 | CCOC(=O)/C(C)=N/NC(=O)c1ccc([N+](=O)[O-])cc1 | 17% (active)
33 | O=C(N/N=C/c1ccc2cccc(OCc3ccccc3)c2n1)c1ccc(Br)cc1 | -9% (inactive)
34 | CCc1ccc(NC(=O)C(=O)NNC(=O)COc2cccc(OC)c2)cc1 | 14% (active)
35 | CCCn1c(SCC(=O)Nc2nc(-c3ccc(OC)cc3)cs2)nc2c1c(=O)n(C)c(=O)n2C | -8% (inactive)
36 | CC1CCN(C(=S)NC(=O)c2cccs2)CC1 | 10% (active)
37 | COc1cccc(C=Nc2cc(C)cc(C)c2)c1O | 3% (active)
38 | CCOc1cccc(Nc2cc3n(c(=O)n2)CCc2cc(OC)c(OC)cc2-3)c1 | -22% (inactive)
39 | CCc1ccc(NC(=S)NC(=O)c2c(-c3ccccc3Cl)noc2C)cc1 | -2% (inactive)
40 | Cc1ccc(-c2cccc(C3CC=CC4C3C(=O)N(Cc3ccccc3)C4c3ccc4ccccc4c3)c2)cc1 (configuration not stated) | -1% (inactive)
41 | Oc1c(Br)cc(Br)cc1C=Nc1ccc2c(c1)OCCO2 | -12% (inactive)
42 | O=c1oc2cc(OCCO)ccc2c2c1CCCC2 | -8% (inactive)
43 | O=C(CN1C(=O)CSCC1=O)Nc1ccc2c(c1)OCO2 | -6% (inactive)
44 | O=C(NC(=S)Nc1ccc(N2CCCCC2)cc1)c1cccs1 | -2% (inactive)
45 | Cc1cc(C(F)(F)F)c2sc(N)nc2n1 | -11% (inactive)
46 | Cn1ncc2c(NNC(=O)Cc3ccccc3)ncnc21 | -13% (inactive)

Row | Compound | activity increase over dofetilide control, less the hit threshold
47 | CCOP(=O)(OCC)C(NC(=O)c1ccc(OC)c(OC)c1)c1ccccc1 (configuration not stated) | -14% (inactive)
48 | CC1(C)Cc2c(ccc3ccccc23)C2=C(C(=O)N3CCCC3)C(=O)C(=O)N21 | -16% (inactive)
49 | CCOc1ccc(-c2cccc(NC(=O)c3ccc(Br)o3)c2)nn1 | -26% (inactive)
50 | O=C(NC(=S)Nc1nc2ccccc2s1)c1ccco1 | -3% (inactive)
51 | COc1cc(NC(=O)c2ccccc2)c(OC)cc1NC(=O)Cc1ccc(Br)cc1 | 12% (active)
52 | CCOC(=O)N1CCN(C(=O)COC(=O)c2cc(Cl)c(O)c(Cl)c2)CC1 | 5% (active)
53 | COc1cc(C(=O)Nc2ccc(O)cc2C(=O)O)ccc1OC(C)=O | 1% (active)
54 | CCOC(=O)N1CCN(c2c(-c3ccc(C)c(C)c3)c(=O)c2=O)CC1 | 1% (active)
55 | Cc1ccc(/C=N/NC(=O)c2cc(C)oc2C)o1 | -5% (inactive)
56 | COc1cccc(CCNS(=O)(=O)CCNC(=O)c2cccc(OC)c2)c1 | -15% (inactive)
57 | O=C(COC(=O)C1CCC(=O)N1)Nc1cc(Cl)ccc1Cl (configuration not stated) | -13% (inactive)
58 | O=c1c(Cc2ccccc2)c(O)nc2n1CCCS2 | -3% (inactive)
59 | C=CCN(CC=C)C(=S)NC(=O)c1ccc(OC)c(Br)c1 | 48% (active)
60 | Cc1ccc(C(=O)c2ccccc2C(=O)O)c(O)c1 | -6% (inactive)
61 | CN1CCN(c2nnc(-c3cccs3)c3ccccc23)CC1 | -13% (inactive)
62 | CC1CCN(S(=O)(=O)c2ccc3nc(N4CCN(c5ccccc5)CC4)ccc3c2)CC1 | -22% (inactive)
63 | C=CCN(c1ccc(Cl)cc1)S(=O)(=O)c1cccc(C(=O)O)c1 | 6% (active)
64 | OC(CNCCc1ccc(C(F)(F)F)cc1)COc1cccc2ccccc12 (configuration not stated) | -22% (inactive)
65 | CCOC(=O)c1c(N2C(=O)Nc3ccccc3N2O)n[nH]c1-c1cccc(Cl)c1 | -4% (inactive)
66 | CCOc1ccc2nc(/N=C/c3nc(-c4ccccc4)oc3O)sc2c1 | 4% (active)
67 | C/C(O)=C/c1nc2ccccc2[nH]c1=O | -7% (inactive)
